Source: PubChem BioAssay (National Center for Advancing Translational Sciences (NCATS))
Rows were chosen to be rich in hits. Some 2.2% of all compounds tested hit in one or more screens of this group.
Mito fusion act: blocks mitochondrial division or promotes mitochondrial fusion; S. cerevisiae fusion-defective mutant growth rescue, CellTiterGlo 48 h; Potency, µM (series often up to 46.1 µM), for inactives: at the top dose growth rescue (activation), most hits filed as activators; 320,000 compounds, 0.23% hits; AID 485298; further: % of control where 0% means no effect; nearly all actives have a fitted effect of over 45% in size
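Luminescent cell viability in 1536-well qHTS format served as the measure of rescued growth in ts fusion-mutant S. cerevisiae cultured on non-fermentable YPEG for 48 hours at 37C.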
FUS suppressor: FUS proteinopathy suppression in yeast. S. cerevisiae FUS-expressing, growth rescue, OD600, 24 h. Potency, µM (top dose mostly 76.6 µM), hits mostly activators. 390,000 compounds, 0.24% hits. AID 1347120;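 further: plate controls were DMSO vehicle for no effect and reference control for full effect; nearly all actives have a fitted effect of over 55% in size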
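Absorbance at 600 nm, taken 24hr after compound addition, measured rescue of FUS-yeast growth at 30C. Induction used 2% galactose with seeding at OD 0.005. Controls: CP55940 from 92uM final, DMSO only.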
TDP43 rescue: TDP-43 toxicity inhibition in yeast. TDP-43 expressing yeast growth rescue, BacTiter-Glo, 24 h. Potency, µM (titrated, usually from 46.1 µM), for inactives: at the highest dose growth rescue (activation), most hits filed as activators. 410,000 compounds, 1.8% hits. AID 652104; further: % of control where 0% means no effect; nearly all actives have a fitted effect of over 50% in size
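Cell-based yeast growth screen: TDP-43 expression induced in galactose, inoculum OD600=0.02 after raffinose pregrowth to mid-log. Read-out BacTiter-Glo luminescence at 24 hr, 30 deg C; inhibition of toxicity seen as signal increase.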
aSyn yeast inh: alpha-synuclein toxicity inhibition in yeast; Yeast expressing alpha-synuclein, growth rescue, BacTiter-Glo, 24 h; Potency, µM (top dose mostly 46.1 µM), for the others: at the highest dose growth rescue (activation), hits mostly activators; 370,000 compounds, 0.14% hits; AID 652106; further: % of control where 0% means no effect; nearly all actives have a fitted effect of over 65% in size
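Screening used galactose-induced yeast with toxic alpha-synuclein levels, exposed to compound for 24 hr at 30 deg C. Cell growth, read with BacTiter-Glo luminescence, gave the measured signal.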
Abeta rescue: compounds reversing amyloid beta toxicity in yeast. yeast expressing A-beta42, growth rescue, OD600, 48 h; response scale: 0% DMSO, 100% iron-clioquinol control. 410,000 compounds, 0.063% hits. Potency, µM (doses to about 46.1 µM), hits mostly activators; further: nearly all actives have a fitted effect of over 55% in size
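Growth rescue measured by 600 nm absorbance after 48 h yeast culture at 30 C with compound. Values normalized between DMSO and an equimolar ferric chloride plus clioquinol control.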
* = called active by the depositor; i = inactive; u = inconclusive; x = no result shown; [ ] = dose if it differs, or a comment. The call rests on the fitted dose curve; in most records, active means well fitted curve in the direction sought with a large enough effect; inconclusive means small, poorly fitted or top-dose-only effect, or another doubt; inactive means no such curve, though single readings can be large; an effect the other way counts as inactive or inconclusive. Potency means the concentration at half of the fitted maximal effect.

SMILES | Mito fusion act | FUS suppressor | TDP43 rescue | aSyn yeast inh | Abeta rescue
CC1(c2ccc(Cl)cc2)CC(C)(C)N(C(=O)c2ccccc2)c2ccccc21 (stereo not given) | x | i | -8.7% | x | i
O=C(Nc1ccccc1C(=O)N1CCN(c2cccc(Cl)c2)CC1)C1=CSCCO1 | 35.5µM* | i | u | 16.6% | u
Cc1ccc(NC(=O)CSCC(=O)N(C)CCOc2ccc(Cl)cc2)cc1 | u | i | u | 9.0% | i
CCOC(=O)c1c(N)sc2c1CCC(CC)C2 (stereo not given) | 6.4% | i | 10.3% | 7.4% | u
O=C(COC(=O)Cc1c(F)cccc1Cl)Nc1ccc2[nH]c(=O)[nH]c2c1 | x | i | -19.4% | -6.9% | i
CCOc1ccc(C(=O)Nc2ccc3c(c2)OCCO3)cc1Br | x | i | 17.8µM* | x | i
O=C(c1c(F)cccc1F)N1CCN(c2cccc(C(F)(F)F)c2)CC1 | 6.0% | i | 15.8µM* | 14.0% | i
CC(=O)c1cccc(NC(=O)CCc2nc3sc4c(c3c(=O)[nH]2)CCCC4)c1 | -1.2% | i | 6.2% | 2.2% | i
O=[N+]([O-])c1nn(-c2ccc3c(c2)OCCO3)n(O)c1=NCc1ccc(F)cc1Cl | 1.2% | i | 22.4µM* | -0.6% | i
CCN(CC)c1ccc(C(=O)OCC(=O)NC2CCCCC2C)cc1 (stereo not given) | 4.6% | i | 3.3% | -17.4% | i
CC(=O)c1ccc(NC(=O)c2nc(-c3ccccc3)n(-c3ccccc3)n2)cc1 | x | i | 17.8µM* | x | i
COC(=O)c1c(-c2ccc(Br)cc2)noc1N | 0.2% | i | 20µM* | -2.7% | i
COc1cc(Nc2nc(SCC(=O)c3ccc(Cl)c(Cl)c3)nc3ccccc23)cc(OC)c1 | x | i | 12.6µM* | x | i
Cc1cccc(N2CC(C(=O)Nc3nnc(SCC(=O)N4CCOCC4)s3)CC2=O)c1 (stereo not given) | 0.8% | 17.8µM* | -10.7% | -9.6% | i
CCOc1ccccc1CNS(=O)(=O)c1cnc(N)nc1 | x | i | 10.9% | x | i
COc1cc(NC(=O)CCc2c(C)n(C)c3cc(-c4ccccc4C)nn3c2=O)cc(OC)c1OC | x | i | -4.5% | x | i
CC1ON=C(c2ccc(F)cc2)NC1=O (stereo not given) | x | i | 24.2% | 4.9% | i
CCOC(=O)/C(C#N)=C1/SC(CC)C(=O)N1c1ccc(Br)cc1 (stereo not given) | 0.5% | u | -14.0% | 1.1% | i
O=C(NCc1ccccc1F)c1ccc2c(c1)OCCO2 | -22.4% | i | 14.1µM* | -26.1% | u
Cc1cccc(Cn2c(COc3ccccc3)nc3ccccc32)c1 | x | i | 17.8µM* | u | i
CCc1ccc(C2N3CC4(C)CN2CC(c2ccccc2)(C3)C4=O)cc1 (stereo not given) | x | i | -7.6% | x | i
Cc1cccc(NC(=O)c2ccc(COc3ccccc3)o2)n1 | 2.6% | i | u | -5.8% | i
CCOC(=O)c1cnc(SC2CCc3ccccc3C2=O)nc1N (stereo not given) | 20.3% | u | 20µM* | 5.4% | i
N/C(=N\OC(=O)Cc1ccc(-c2ccccc2)cc1)c1ccccn1 | 17.7% | i | 12.6µM* | -0.7% | i
COc1ccc(OCC(=O)Nc2ccccc2N2CCN(C)CC2)cc1 | -10.1% | i | 12.2% | -4.8% | i
SMILES | Mito fusion act | FUS suppressor | TDP43 rescue | aSyn yeast inh | Abeta rescue
COc1ccc(NC(=O)C2CCCN2S(=O)(=O)c2cccc3cccnc23)c(OC)c1 (stereo not given) | -29.8% | i | 2.51µM* | -0.3% | i
N#CCC(=O)NNC(=S)NC(=O)C(c1ccccc1)c1ccccc1 | 1.5% | i | -24.0% | -3.8% | i
CCN1CCN(c2ccc(NC(=O)CCc3c(C)nc4c(-c5ccccc5)c(C)nn4c3C)cc2)CC1 | -3.3% | i | 17.3% | -3.8% | i
Cc1ccc(/C(N)=N/OC(=O)Cc2cccc3ccccc23)cc1 | -9.2% | i | 14.1µM* | -20.3% | i
CCCn1c(CCC(=O)Nc2cc(Cl)c(OC)cc2OC)nc2cccnc21 | x | i | 21.4% | x | i
Cc1ccccc1NC(=O)C1CCCN1S(=O)(=O)c1cccnc1 (stereo not given) | x | i | x | x | x
